PubChem BioAssay (NCATS)
Records with an inconclusive call do not appear. A call without a number means that no potency is given here. Values without a mark were called inactive. Calls of active or inactive are those of the source. Calls follow the shape of the dose curve; as a rule, active = well fitted curve in the direction sought with a large enough effect; inconclusive = small, poorly fitted or top-dose-only effect, or another doubt; inactive = no such curve, though single readings can be large; an effect the other way counts as inactive or inconclusive.

Key:
[1] = molecular target: Aldehyde dehydrogenase, mitochondrial (Homo sapiens) (UniProt P05091); assay: qHTS for Inhibitors of the Aldehyde Dehydrogenase Family (ALDH2) Primary screen (AID 2061308); settings: ALDH2 enzyme inhibition qHTS, 1536-well; series mostly up to 56 µM; also: nearly all actives have a fitted effect of over 55% in size
[2] = molecular target: Retinaldehyde dehydrogenase 3 (Homo sapiens) (UniProt P47895); assay: qHTS for Inhibitors of the Aldehyde Dehydrogenase Family (ALDH1A3) Primary screen (AID 2061315); settings: ALDH inhibition qHTS; series mostly up to 56 µM

SMILES: CC(=O)O[C@H]1C[C@@H]2[C@]3(CC[C@]4(C)[C@@H](C5(C)CCC(C(C)(C)O)O5)[C@@H](O)C[C@@]24C)C[C@@]32CC[C@H](O[C@@H]3OC[C@@H](O)[C@H](O)[C@H]3O)C(C)(C)[C@H]12 (stereo partly drawn)
- Potency [1]: inactive
- Potency [2]: inactive

SMILES: COC1=CC(=O)O[C@@H](/C=C/c2ccccc2)[C@@H]1O
- Potency [1]: inactive
- Potency [2]: inactive

SMILES: CC(=O)O[C@@H]1C[C@]2(C)[C@@]3(CCC4[C@@]5(C)CC[C@H](O[C@@H]6O[C@H](C(=O)O)[C@@H](O)[C@H](OC7OC(CO)C(O)C(O)[C@H]7O[C@@H]7O[C@@H](C)[C@H](O)[C@@H](O)[C@H]7O[C@@H]7OC[C@](O)(CO)[C@H]7O)[C@H]6OC6OC(CO)C(O)C(O)C6O)C(C)(C)C5CC[C@]42C)OC[C@@]12CCC(C)(C)CC23 (stereo partly drawn)
- activity change, negative = inhibition [1]: 9.13% [at 11.2 µM]
- activity change, negative = inhibition [2]: 6.07% [at 11.2 µM]

SMILES: CC(C)C1(O)C=C2C(=O)CC3C(C)(C(=O)O)CCCC3(C)C2CC1 (stereo not drawn)
- Potency [1]: inactive
- Potency [2]: inactive

SMILES: CC1OC(O[C@@H]2[C@H](O)[C@@H](OC3OC(CO)C(O)C(O)C3O)[C@H](OC(=O)[C@]34CCC(C)(C)C[C@H]3C3=CCC5[C@@]6(C)CC[C@H](O[C@@H]7O[C@H](C(=O)O)[C@@H](O)[C@H](O[C@@H]8OC[C@@H](O)[C@H](O)[C@H]8O)[C@H]7O[C@@H]7O[C@H](CO)[C@H](O)[C@H](O)[C@H]7O)[C@@](C)(C=O)C6CC[C@@]5(C)[C@]3(C)C[C@H]4O)O[C@@H]2C)C(O)C(O)C1OC1OCC(O)C(O)C1O (stereo partly drawn)
- activity change, negative = inhibition [1]: 2.11% [at 11.2 µM]
- activity change, negative = inhibition [2]: 11.9% [at 11.2 µM]

SMILES: C[C@@H]1C[C@H]2O[C@@]3(O[C@@H]2C(C)(C)O)C(O)[C@@]2(C)C4CCC5C(C)(C)[C@@H](O[C@H]6OC[C@H](O)[C@@H](O)[C@@H]6O)CC[C@@]56C[C@@]46CC[C@]2(C)C13 (stereo partly drawn)
- Potency [1]: inactive
- Potency [2]: inactive

SMILES: C[C@@H]1C(=O)O[C@H]2[C@H]1CC[C@@]1(C)C(=O)C=C[C@](C)(O)[C@H]21
- Potency [1]: inactive
- Potency [2]: inactive

SMILES: COc1cc(F)c(C(C)C)cc1-c1ccc(C(F)(F)F)cc1CN1C(=O)OC(c2cc(C(F)(F)F)cc(C(F)(F)F)c2)C1C (stereo not drawn)
- Potency [1]: inactive
- Potency [2]: inactive

SMILES: C/C=C(/C)C(=O)O[C@H]1[C@H](OC(=O)/C(C)=C\C)[C@@]23C(CC1(C)C)[C@]1(CCC4[C@@]5(C)CC[C@H](O[C@@H]6O[C@H](C(=O)O)[C@@H](O)[C@H](O[C@@H]7O[C@H](CO)[C@H](O)[C@H](O)[C@H]7O[C@@H]7O[C@@H](C)[C@H](O)[C@@H](O)[C@H]7O[C@@H]7OC[C@@H](O)[C@H](O)[C@H]7O)[C@H]6O[C@@H]6O[C@H](CO)[C@H](O)[C@H](O)[C@H]6O)C(C)(C)C5CC[C@@]4(C)[C@]1(C)C[C@H]2O)O[C@H]3O (stereo partly drawn)
- activity change, negative = inhibition [1]: -1.6% [at 11.2 µM]
- activity change, negative = inhibition [2]: -5.71% [at 11.2 µM]

SMILES: Cc1ccc(C)c(S(=O)(=O)n2cnc3ccccc32)c1
- Potency [1]: inactive
- Potency [2]: inactive

SMILES: C=CC(C)(O)CO[C@@H]1O[C@H](CO)[C@@H](O)[C@H](O)[C@H]1O (stereo partly drawn)
- Potency [1]: inactive
- Potency [2]: inactive

SMILES: COc1c(CCC(=O)O)cccc1O[C@@H]1O[C@H](CO)[C@@H](O)[C@H](O)[C@H]1O
- Potency [1]: inactive
- Potency [2]: inactive

SMILES: Nc1c(S(=O)(=O)c2ccccc2)c2nc3ccccc3nc2n1-c1ccc(F)cc1
- Potency [1]: inactive
- Potency [2]: inactive

SMILES: C[C@@H]1O[C@@H](O[C@@H]2CO[C@@H](O[C@H]3CC[C@@]4(C)C(CC[C@]5(C)C4CC=C4[C@@H]6CC(C)(C)CC[C@]6(C(=O)O[C@@H]6O[C@H](CO)[C@@H](O)[C@H](O)[C@H]6O)CC[C@]45C)[C@]3(C)CO)[C@H](O)[C@H]2O[C@@H]2O[C@H](CO)[C@@H](O)[C@H](O)[C@H]2O)[C@H](O)[C@H](O)[C@H]1O (stereo partly drawn)
- Potency [1]: inactive
- Potency [2]: inactive

SMILES: Cn1c(=O)n(-c2ccc(C(C)(C)C#N)cc2)c2c3cc(C#Cc4cccnc4)ccc3ncc21
- Potency [1]: inactive
- Potency [2]: inactive

SMILES: C[C@@H]1CCC2C(C)(C)[C@H](O)CC[C@]2(C)[C@@]12Cc1c(O)cc3c(c1O2)CN(CCO)C3=O (stereo partly drawn)
- Potency [1]: inactive
- Potency [2]: inactive

SMILES: COC(=O)C(C)C1CCC2(C)C(=O)C=CC(C)(O)C2C1O (stereo not drawn)
- Potency [1]: inactive
- Potency [2]: inactive

SMILES: O=C(/C=C/c1ccc(O)cc1)OCC1OC(O)C(OC2OC(CO)C(O)C(O)C2O)C(O)C1O (stereo not drawn)
- Potency [1]: inactive
- Potency [2]: inactive

SMILES: C/C(=C\CO)CC/C=C(\C)C(=O)O[C@@H]1O[C@H](CO)[C@@H](O)[C@H](O)[C@H]1O
- Potency [1]: inactive
- Potency [2]: inactive
